Consider 8 molecules from PubChem BioAssay (NCI).

“And” between values parts separate entries of the source, which are not always exact repeats. Equal values may be shown once. The panel holds about 83,000 compounds, 20% with a hit somewhere; the sample as a whole holds those more often.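 How to read the values: 0–100, growth inhibition (40 = 60% inhibited); 0, no net growth; -100 to 0, cell death (-40 = 40% of starting cells died; -100 = all dead).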 Unmarked numbers belong to inactive results. The source made the active and inactive calls. How the source made its calls: active means growth percent below 10; inactive means the rest.

Test systems include SR leukemia; RPMI-8226 leukemia; OVCAR-8 ovarian; OVCAR-5 ovarian; OVCAR-4 ovarian; SK-OV-3 ovarian; IGROV1 ovarian; OVCAR-3 ovarian; HS 578T breast; NCI/ADR-RES ovarian; T-47D breast; BT-549 breast; MDA-MB-435 melanoma; SW-620 colon; MCF7 breast; HCT-116 colon; HCC-2998 colon; KM12 colon; MOLT-4 leukemia.
Holding throughout (assay): NCI-60 one-dose screen, 48 h (100 = growth as untreated, 0 = no growth, -100 = all killed)
Holding throughout (conditions): 10 µM unless noted

`CO/N=C1\CC[C@]2(C)[C@H]3CC[C@]4(C)C(=O)CC[C@H]4[C@@H]3C[C@@H]3SC(N)=N[C@@]32C1`: the growth is 71.8% with SR leukemia; 93.2% in the experiment on RPMI-8226 leukemia; 105% in the experiment on OVCAR-8 ovarian; 105% in the experiment on OVCAR-5 ovarian; 90.9% in the experiment on OVCAR-4 ovarian; 122% in the experiment on SK-OV-3 ovarian. The growth with IGROV1 ovarian is 101%; with OVCAR-3 ovarian it was 85.5%; with HS 578T breast, 102%; with NCI/ADR-RES ovarian, 99.6%; with T-47D breast, 84.4%; in the experiment on BT-549 breast, 106%. The growth was 91.5% in the experiment on MDA-MB-435 melanoma; 106% in the experiment with SW-620 colon; 89.1% with MCF7 breast; 87.2% with HCT-116 colon; 103% in the experiment on HCC-2998 colon; 97.7% in the experiment on KM12 colon.
With `O=c1[nH]c(=O)n(Cl)c(=O)n1Cl`, the growth with SR leukemia was 102% and 113%; in the experiment with RPMI-8226 leukemia, 82.1%; with OVCAR-8 ovarian it was 103% and 108%; in the experiment on OVCAR-5 ovarian, 102% and 96.2%; in the experiment on OVCAR-4 ovarian it was 115% and 109%; in the experiment on SK-OV-3 ovarian, 111% and 109%. For the same molecule, the growth was 124% and 96.9% in the experiment with IGROV1 ovarian; 111% and 110% in the experiment with OVCAR-3 ovarian; 106% and 99.9% in the experiment with HS 578T breast; 115% and 96.8% in the experiment on NCI/ADR-RES ovarian; 112% and 95.3% with T-47D breast; 108% and 110% in the experiment on BT-549 breast. Moreover, the growth in the experiment on MDA-MB-435 melanoma is 102% and 114%; in the experiment with SW-620 colon it was 105% and 110%; with MCF7 breast, 108% and 86%; in the experiment with HCT-116 colon it was 113% and 99.4%; in the experiment with HCC-2998 colon, 123% and 96%; in the experiment with KM12 colon it was 101% and 107%.
On to `COc1ccc(O)c2c(=O)c3c(OC)cc4c(c3oc12)[C@@H]1C=CO[C@@H]1O4`, for which the growth with SR leukemia is -6.56% (active); in the experiment on RPMI-8226 leukemia, 63.5%; in the experiment with OVCAR-8 ovarian it was 50.6%; in the experiment with OVCAR-5 ovarian, 55.2%; with OVCAR-4 ovarian, 40.8%; in the experiment with SK-OV-3 ovarian, 35.6%. The growth in the experiment with IGROV1 ovarian is 16.3%; with OVCAR-3 ovarian, 52%; in the experiment on HS 578T breast it was 114%; in the experiment on NCI/ADR-RES ovarian it was 41.6%; with T-47D breast, 5.73% (active); with BT-549 breast, 17.8%. The growth in the experiment with MDA-MB-435 melanoma is 37.3%; with SW-620 colon, 64.6%; in the experiment with MCF7 breast, -0.498% (active); with HCT-116 colon, 52.2%; in the experiment on HCC-2998 colon it was -51.7% (active); with KM12 colon, 12.5%.
With `c1ccc2c(c1)sc1ccccc12`, the growth in the experiment with SR leukemia is 105%; in the experiment on RPMI-8226 leukemia, 103%; with OVCAR-8 ovarian it was 101%; in the experiment with OVCAR-5 ovarian, 95.7%; in the experiment with OVCAR-4 ovarian, 105%; in the experiment on SK-OV-3 ovarian, 104%. Besides, the growth in the experiment on IGROV1 ovarian is 98.2%; in the experiment with OVCAR-3 ovarian, 116%; in the experiment on HS 578T breast, 104%; in the experiment with NCI/ADR-RES ovarian, 99.4%; with T-47D breast it was 112%; with BT-549 breast, 96.7%. In addition, the growth was 92.8% with MDA-MB-435 melanoma; 106% with SW-620 colon; 102% in the experiment on MCF7 breast; 96.6% in the experiment with HCT-116 colon; 97.3% with HCC-2998 colon; 103% in the experiment on KM12 colon.
As to `c1ccc(CCN2CCCCC2)nc1`, the growth in the experiment on MOLT-4 leukemia is 92.9%; in the experiment on RPMI-8226 leukemia, 94.3%; with OVCAR-8 ovarian, 108%; in the experiment on OVCAR-5 ovarian it was 98.6%; with OVCAR-4 ovarian it was 99.3%; in the experiment on SK-OV-3 ovarian it was 99.2%. Also, the growth with IGROV1 ovarian was 107%; in the experiment on OVCAR-3 ovarian, 111%; in the experiment on HS 578T breast, 109%; with NCI/ADR-RES ovarian, 109%; with T-47D breast, 91.1%; in the experiment on BT-549 breast, 99.8%. In addition, the growth is 100% in the experiment with MDA-MB-435 melanoma; 112% in the experiment on SW-620 colon; 96.5% with MCF7 breast; 99.9% in the experiment with HCT-116 colon; 119% with HCC-2998 colon; 110% with KM12 colon.
For `NC1CN2CCC1CC2` (stereo unspecified), the growth in the experiment with MOLT-4 leukemia was 97.8%; in the experiment with RPMI-8226 leukemia, 96.4%; in the experiment with OVCAR-8 ovarian, 97.8%; with OVCAR-5 ovarian it was 95.5%; in the experiment with OVCAR-4 ovarian, 106%; with SK-OV-3 ovarian it was 97.4%. Further, the growth in the experiment with IGROV1 ovarian was 102%; with OVCAR-3 ovarian, 105%; in the experiment on HS 578T breast it was 101%; in the experiment with NCI/ADR-RES ovarian, 101%; with T-47D breast, 91%; in the experiment on BT-549 breast, 95%. The growth in the experiment on MDA-MB-435 melanoma was 104%; with SW-620 colon, 99.7%; in the experiment on MCF7 breast, 90.5%; in the experiment with HCT-116 colon, 109%; in the experiment on HCC-2998 colon it was 114%; with KM12 colon, 115%.
As for `CC[C@H](C)[C@H](NC(=O)[C@H]1CCCCN1C)C(=O)N(C)[C@H](C[C@@H](OC(C)=O)c1cccc(C(=O)N[C@@H](Cc2ccccc2)C[C@H](C)C(=O)OC)n1)C(C)C`, the growth is 12.2% with SR leukemia; 20% in the experiment on RPMI-8226 leukemia; 12% with OVCAR-8 ovarian; 39% with OVCAR-5 ovarian; 48.8% in the experiment with OVCAR-4 ovarian; 13.8% with SK-OV-3 ovarian. Moreover, the growth is 29% with IGROV1 ovarian; -18.1% (active) in the experiment with OVCAR-3 ovarian; 19.9% with HS 578T breast; 13.4% in the experiment on NCI/ADR-RES ovarian; 63.6% in the experiment with T-47D breast; -22.5% (active) in the experiment on BT-549 breast. For the same molecule, the growth with MDA-MB-435 melanoma was -29.2% (active); in the experiment on SW-620 colon it was 24.6%; in the experiment on MCF7 breast it was 12.7%; in the experiment with HCT-116 colon, -5.08% (active); in the experiment on HCC-2998 colon it was 15.4%; in the experiment on KM12 colon, 4.26% (active).
As for `Nc1nc(=S)nc(N)[nH]1`, the growth with MOLT-4 leukemia is 90.4%; in the experiment with SR leukemia it was 71.3%; in the experiment with OVCAR-8 ovarian it was 104%; with OVCAR-5 ovarian, 89.1%; in the experiment with SK-OV-3 ovarian, 102%; in the experiment with IGROV1 ovarian, 87.6%. In addition, the growth in the experiment on NCI/ADR-RES ovarian was 95.6%; in the experiment with T-47D breast, 94.5%; in the experiment with BT-549 breast, 77.8%; in the experiment on MDA-MB-435 melanoma, 105%; with SW-620 colon it was 101%; in the experiment on MCF7 breast it was 96.5%. The growth in the experiment on HCT-116 colon was 89.1%; in the experiment with HCC-2998 colon it was 92.1%; in the experiment with KM12 colon, 112%.
